Where two headings read alike, the source gives them in different places. Out of some 13,000 compounds screened, about 3,200 (25%) showed an effect of 50% or more. The list shows a part of the results.
Tested on: P. falciparum stage V gametocytes
Parameters: BacTiter-Glo ATP luminescence viability of purified stage V gametocytes in 384-well plates, per cent inhibition versus DMSO
Details: 48 h, 5 µM, inhibitor

SMILES	% Inhibition [%]	% Inhibition (% Inhibition) [%]
CN(C)CCN(C)Cc1ccc(-c2ccc(NC(=O)c3cccc(Cl)c3)cc2)cc1 [TCMDC-132593]	39.43	–
CC(C)(C)c1cc(/C=C/C(=O)NC2CCC(CN3CCC(c4c[nH]c5ccccc45)CC3)CC2)cc(C(C)(C)C)c1O (centres unmarked) [TCMDC-139767]	–	105.4
O=C(/C=C/c1ccc(Cl)c(Cl)c1)N1CCCC(CCCN2CCC(c3c[nH]c4ccccc34)CC2)C1 (centres unmarked) [TCMDC-139505]	18.14	–
Cc1cccc(CNc2nc(C)cc(NCCC(=O)NCCOc3ccccc3)n2)c1 [TCMDC-134884]	13.93	–
ON=C1CCc2cc(-c3cc(-c4ccc(OC5CCNCC5)cc4)oc3-c3ccncc3)ccc21 [TCMDC-141381]	91.63	–
CCN1CCN(c2cc(C)c3cc(NC(=O)c4ccc(N(CC)CC)cc4)ccc3n2)CC1 [TCMDC-125574]	18.21	–
CCc1[nH]nc(C(=O)Nc2cccc(N3CCCC3)c2)c1C [TCMDC-124845]	-34.24	–
CNC(=O)c1cnc(Nc2ccc(OCC(O)CN(C)C)cc2)nc1Nc1cccc([N+](=O)[O-])c1 (centres unmarked) [TCMDC-141392]	55.28	–
O=C(Nc1ccc(OC2CCN(Cc3ccc(F)cc3)CC2)c(Cl)c1)c1ccsc1 [TCMDC-133745]	-5.727	–
CC(C)(C)c1cc(/C=C/C(=O)NC2CCC(CN3CCC(c4c[nH]c5ccccc45)CC3)CC2)cc(C(C)(C)C)c1O (centres unmarked) [TCMDC-139757]	–	96.1
CC(C)c1ccc(CN(C)CCCCNC(=O)c2ccc(NC(=O)c3ccc(Cl)cc3)cc2)cc1 [TCMDC-138505]	20.72	–
CCOCCCn1c(=N)c(C(=O)NCc2ccc(F)cc2)cc2c(=O)n3cccc(C)c3nc21 [TCMDC-125407]	36.21	–
Cc1ccc(C)c(S(=O)(=O)Nc2ccc(Br)cc2C(=O)Nc2cccc(C(F)(F)F)c2)c1 [TCMDC-141482]	10.24	–
Cc1c(F)cc(C(=O)NC2CC2)cc1-c1ccc2c(cnn2S(=O)(=O)c2ccc(Cl)s2)c1 [TCMDC-135232]	32.9	–
CCc1ccc(CN2CCC(NC(=O)c3ccc(-c4ccccc4F)s3)CC2)cc1 [TCMDC-134343]	-3.563	–
COc1cc(NC(=O)N2CCc3ccc(OCCN4CCCCC4)cc32)cc(C(F)(F)F)c1 [TCMDC-140249]	14.65	–
Cc1cc(NC(=O)Nc2cccc(N(C)C)c2)c2ccccc2n1 [TCMDC-138955]	-40.58	–
Cc1cc(N[C@@H](Cc2ccccc2)C(=O)NCCOc2ccccc2)nc(NCCc2cccs2)n1 [TCMDC-134813]	64.23	–
CCc1ccc(C2=Nn3c(nnc3-c3cccs3)SC2)cc1 [TCMDC-124336]	80.16	–
O=C(NCCN1CCCC1)c1cc(-c2ccc(Cl)c(O)c2)c(-c2ccncc2)o1 [TCMDC-135295]	13.58	–
COc1ccc2c(-c3ccccc3)noc2c1 [TCMDC-123782]	15.72	–
CC(Cc1ccc(NC(=O)[C@H](C)NCCc2cccc(Cl)c2)cc1)NCCc1cccc(Cl)c1 (some centres unmarked) [TCMDC-139830]	21.29	–
COc1ccc(-c2ccc(NC(=O)c3ccc(C#N)cc3)c(F)c2)cc1CN(C)CCN(C)C [TCMDC-133366]	57.41	–
COc1cc(OC)nc(C(Sc2ccc(NC(=O)c3cccs3)cc2)c2ccccc2)n1 (centres unmarked) [TCMDC-124257]	44.54	–

SMILES	% Inhibition [%]	% Inhibition (% Inhibition) [%]
c1ccc(Oc2ccc(Nc3ccnc4cc(-c5ccc(CN6CCNCC6)o5)ccc34)cc2)nc1 [TCMDC-138421]	97.92	–
NC1(C(=O)O)Cc2ccc(Cl)cc2C1 (centres unmarked) [TCMDC-131768]	8.887	–
O=C(NCC1CCN(C/C=C/c2ccccc2)CC1)Nc1ccc(Oc2ccccc2)cc1 [TCMDC-139153]	95.36	–
O=S(=O)(c1cc(Cl)sc1Cl)N(CCC(O)(C(F)(F)F)C(F)(F)F)Cc1cccc(O)c1 [TCMDC-133476]	47.79	–
COc1ccc(NC(=O)N2CCCN(CCCCCNC(=O)/C=C/c3ccc(Cl)cc3)CC2)cc1Cl [TCMDC-136103]	-49.97	–
Cc1ccc(-c2ccc(NC(=O)N3CCc4cc(Br)c(N5CCN(C)CC5)cc43)cc2)cn1 [TCMDC-139294]	-24.43	–
NC(N)=NC(=O)Nc1ccc([N+](=O)[O-])c(Cl)c1 [TCMDC-137468]	-7.379	–
Nc1nc(N)c2c(ccc3nn(C4CCCC4)cc32)n1 [TCMDC-137960]	-20	–
CC(NC(=O)c1cc(-c2ccccc2)nc2c1cnn2C(C)C)C1CC1 (centres unmarked) [TCMDC-125054]	5.318	–
CCCCCCP(=O)(COc1ccc(CCN(CC(O)COc2cccc3[nH]c(C(N)=O)cc23)CC(O)COc2cccc3[nH]c(C(N)=O)cc23)cc1)OCCCC (centres unmarked) [TCMDC-139041]	20.08	–
CCc1cn2c3c(cc(C(=O)N[C@@H](Cc4cc(F)cc(F)c4)[C@H](O)CNC4CC4)cc13)N(C)S(=O)(=O)CC2 [TCMDC-135673]	30.94	–
O=C(CCc1cccnc1)Nc1cccc(-c2ccc(-c3nc4ccc(C(F)(F)F)cc4[nH]3)cc2)c1 [TCMDC-132148]	-27.41	–
Cc1cc(NC(=O)NCCN2CCC(NC(=O)c3cccc(Br)c3)C2)c2ccccc2n1 (centres unmarked) [TCMDC-136175]	92.91	–
O=C(Nc1ccc(OC2CCN(Cc3ccsc3)C2)c(Cl)c1)c1ccco1 (stereo not drawn) [TCMDC-133950]	41.88	–
O=C(Nc1ccc(-c2cccc(-c3nc4ccccc4[nH]3)c2)cc1)Nc1ccc(Cl)c(Cl)c1 [TCMDC-133284]	-10.68	–
COc1ccc2nc3ccccc3c(NCCN3CCN(C)CC3)c2c1 [TCMDC-138017]	69.17	–
CC(=O)Nc1cccc(C(=O)Nc2ccc(-c3cccc(-c4nc5ccc(C(F)(F)F)cc5[nH]4)c3)cc2)c1 [TCMDC-132140]	-29.21	–
Oc1c(C(Nc2ccccn2)c2ccco2)cc(Cl)c2cccnc12 (centres unmarked) [TCMDC-125324]	60.61	–
Cc1cccc2nc(-c3ccc(-c4ccc(CN5CCCCC5CO)cc4)cc3)[nH]c12.O=C(O)C(F)(F)F (centres unmarked) [TCMDC-133824]	10.09	–
CCCCCCn1ccc2c3c(N)nc(N)nc3ccc21 [TCMDC-137994]	106.4	–
COc1ccc2c(c1)CCCC2C(C)NCC(O)c1cccc(C(F)(F)F)c1 (stereo not drawn) [TCMDC-131535]	-11.59	–
CN(C)CCCNc1ncnc2c1[nH]c1ccc(F)cc12 [TCMDC-125598]	-5.367	–
O=C(Nc1ccccc1N1CCOCC1)c1ncoc1-c1ccccc1C(F)(F)F [TCMDC-123538]	-21.73	–
CCCCCc1ccc(N2C(N)=NC(N)=NC2(C)C)cc1 [TCMDC-137709]	8.731	–

SMILES	% Inhibition [%]	% Inhibition (% Inhibition) [%]
CN1CCC(N(Cc2ccc(-c3cnc(NCc4ccccc4)nc3)cc2)S(=O)(=O)c2ccccc2)CC1 [TCMDC-137158]	31.68	–
CC(C)Cc1nc(N2CCOCC2)c2nnn(Cc3ccccc3)c2n1 [TCMDC-124394]	7.117	–
CN1CCN(c2cc3c(cc2Cl)CCN3C(=O)Cc2ccc(NC(=O)Nc3cccc4ccccc34)cc2)CC1 [TCMDC-139472]	-2.627	–
O=C(/C=C/c1ccc(Cl)cc1)NCCCCCN1CCC(c2c[nH]c3ccccc23)CC1 [TCMDC-139234]	97.27	–
CN(C)CCNC(=O)c1ccc2c(c1)n(C1CCN(S(=O)(=O)c3ccc(-c4ccccc4)cc3)CC1)c(=O)n2CC1CCCCC1 [TCMDC-135414]	22.96	–
Cc1ccc(Nc2ccnc(Nc3ccc(C)c(F)c3)n2)cc1O [TCMDC-138498]	0.05121	–
COc1cc(CNC[C@@H](O)[C@H](Cc2ccccc2)NC(=O)c2cc(C3CCCC3)cc(N3CCCS3(=O)=O)c2)cc(OC)c1 [TCMDC-134560]	26.15	–
CN(C)c1ccc(CN2CCC(CNC(=O)c3cc(-c4cccc(F)c4)cs3)C2)cc1 (centres unmarked) [TCMDC-134454]	71.45	–
Cc1cccc(-c2ccc(CNC3CCN(CC4Cn5c(=O)ccc6ccc(F)c4c65)CC3)cn2)c1 (centres unmarked) [TCMDC-134413]	-59.7	–
Oc1ccc(CCNc2nc(NCc3ccccc3-c3ccccc3)nc(N3CCCNCC3)n2)cc1 [TCMDC-133386]	28.34	–
CNC(=O)C1Cc2c([nH]c3cc(Cl)ccc23)C2(CCN(CCc3ccccc3)CC2)N1 (centres unmarked) [TCMDC-141299]	-88.09	–
O=C(N[C@@H](CC1CCCCC1)C(=O)NCCN1CCCC1)c1ccc(O)c(-c2ccc(Cl)c(Cl)c2)c1 [TCMDC-140830]	4.598	–
CCCCN(Cc1cccc(C(F)(F)F)c1Cl)c1ccc(C(O)(C(F)(F)F)C(F)(F)F)cc1 [TCMDC-135213]	-4.716	–
Cc1nnc2c(NC(=O)NC3CCCC3)cc3ccc(-c4cccc(CN5CCN(C)CC5)c4)cc3n12 [TCMDC-136730]	98.59	–
Cc1nnnn1-c1ccc(C(=O)N2CCC3(CC2)CN(Cc2ccc(Cl)c(Cl)c2)C(=O)O3)cc1 [TCMDC-141691]	-63.06	–
CN1CCN(c2ccnc3ccc(NC(=O)Nc4ccc5c(c4)CCC5=O)cc23)CC1 [TCMDC-139266]	0.4556	–
Cc1cc(NN=Cc2cccc(F)c2)c2cccc(C)c2n1 [TCMDC-142081]	-19.79	–
CC(Cc1ccc(OCc2ccc(CCN(C)C)cc2)cc1)NCCc1cccc(Cl)c1 (centres unmarked) [TCMDC-139644]	101.3	–
CS(=O)(=O)c1ccc(CCNCc2ccc(-c3ccc(CN(C(=O)C4CC(=O)c5ccccc54)C4CCN(Cc5ccccc5)CC4)cc3)nc2)cc1 (stereo not drawn) [TCMDC-141605]	41.88	–
NC(=O)c1cc2nc(NC3CCC3)nc(Nc3cccc4[nH]ncc34)c2[nH]1 [TCMDC-137005]	21.61	–
CC(=O)Nc1ncc(C(=O)Nc2cccc(-c3ccc(-c4nc5ccc(C(F)(F)F)cc5[nH]4)cc3)c2)s1 [TCMDC-136921]	-28	–
Cc1nc2nc(N)nc(N)c2c(C)c1Cc1ccccc1Cl [TCMDC-137668]	-12.71	–
COc1cccc(C2CCN(CCN3CCC(CNC(=O)c4ccc(-c5ccc(C(F)(F)F)cc5)cc4)CC3)CC2)c1 [TCMDC-138830]	71.94	–

Source: paper PMC4552634, “A New Set of Chemical Starting Points with Plasmodium falciparum Transmission-Blocking Potential for Antimalarial Drug Discovery” (PLoS ONE, 2015)
